Experimental findings from paper PMC7862700, “An all-to-all approach to the identification of sequence-specific readers for epigenetic DNA modifications on cytosine” are described below.

What all share (test): DAPPL (digital affinity profiling via proximity ligation, sequencing); 10 mM Tris-HCl pH 7.5, 50 mM NaCl, 1 mM DTT, 4% glycerol, room temperature, 30 min; GST-TFs on glutathione beads, 16-mer random dsDNA library, 0.1% formaldehyde crosslink after washing; high values mean tight binding
Conditions in all cases: protein: recombinant; tags: N-terminal GST; dsDNA, one strand shown

In one assay the target is T1, ERF (Homo sapiens, UniProt P50548 1-548).
T1 sequence: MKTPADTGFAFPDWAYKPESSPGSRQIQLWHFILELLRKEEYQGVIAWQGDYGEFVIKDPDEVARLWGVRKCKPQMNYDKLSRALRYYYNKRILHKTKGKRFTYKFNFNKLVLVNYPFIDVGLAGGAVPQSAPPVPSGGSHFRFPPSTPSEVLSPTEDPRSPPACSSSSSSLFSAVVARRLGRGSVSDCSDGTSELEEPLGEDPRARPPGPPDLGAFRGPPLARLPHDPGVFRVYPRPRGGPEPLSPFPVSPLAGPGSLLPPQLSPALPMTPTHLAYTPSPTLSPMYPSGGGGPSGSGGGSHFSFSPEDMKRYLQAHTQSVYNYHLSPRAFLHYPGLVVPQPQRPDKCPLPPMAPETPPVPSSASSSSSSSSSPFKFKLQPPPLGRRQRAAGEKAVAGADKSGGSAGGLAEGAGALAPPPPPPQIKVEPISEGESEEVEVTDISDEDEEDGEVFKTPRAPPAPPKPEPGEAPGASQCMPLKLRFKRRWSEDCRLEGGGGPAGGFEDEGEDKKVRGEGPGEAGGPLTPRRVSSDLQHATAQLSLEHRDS
The gist of the method: (§1)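 Pools were built from human transcription factors expressed in yeast as GST fusions, captured on glutathione beads and DNA-barcoded, along with a tag-only sample. Incubation with 200 nmole of a 16-mer random double-stranded DNA library lasted 30 min at room temperature in Tris/NaCl/DTT/glycerol buffer, and was followed by washing, 0.1% formaldehyde crosslinking, proximity ligation, PCR amplification and Illumina NextSeq500 sequencing. Binding signal is the quotient of each hexamer's read frequency for a factor and its frequency for the tag-only sample.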

The next assay addresses T2, ETV3L (Homo sapiens, UniProt Q6ZN32 1-361).
T2 sequence: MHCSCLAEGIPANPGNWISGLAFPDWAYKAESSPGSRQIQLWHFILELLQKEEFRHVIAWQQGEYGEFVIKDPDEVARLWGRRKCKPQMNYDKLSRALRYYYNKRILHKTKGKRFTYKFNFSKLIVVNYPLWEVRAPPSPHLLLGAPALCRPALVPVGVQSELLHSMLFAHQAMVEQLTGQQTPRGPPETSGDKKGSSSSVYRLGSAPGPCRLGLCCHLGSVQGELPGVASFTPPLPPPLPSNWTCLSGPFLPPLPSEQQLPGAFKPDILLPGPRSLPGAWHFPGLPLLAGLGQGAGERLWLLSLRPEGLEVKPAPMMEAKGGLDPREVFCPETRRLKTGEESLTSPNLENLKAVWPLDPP
The method in brief:
as §1

In another assay the target is T3, ETS2 (Homo sapiens, UniProt P15036 1-469).
T3 sequence: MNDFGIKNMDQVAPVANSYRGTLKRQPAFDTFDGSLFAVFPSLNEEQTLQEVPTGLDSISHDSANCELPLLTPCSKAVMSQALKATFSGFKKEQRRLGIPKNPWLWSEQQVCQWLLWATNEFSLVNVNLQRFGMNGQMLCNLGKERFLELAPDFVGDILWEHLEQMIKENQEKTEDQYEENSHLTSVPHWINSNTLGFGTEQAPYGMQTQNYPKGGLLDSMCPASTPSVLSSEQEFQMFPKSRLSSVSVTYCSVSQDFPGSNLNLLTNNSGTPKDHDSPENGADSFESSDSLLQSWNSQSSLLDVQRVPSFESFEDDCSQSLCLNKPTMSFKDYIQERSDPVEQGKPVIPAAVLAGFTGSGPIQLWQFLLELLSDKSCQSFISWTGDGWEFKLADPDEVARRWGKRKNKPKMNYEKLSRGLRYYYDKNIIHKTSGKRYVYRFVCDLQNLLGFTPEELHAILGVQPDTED
The gist of the method:
as §1

The next assay concerns the target T4, SPDEF (Homo sapiens, UniProt O95238 1-335).
T4 sequence: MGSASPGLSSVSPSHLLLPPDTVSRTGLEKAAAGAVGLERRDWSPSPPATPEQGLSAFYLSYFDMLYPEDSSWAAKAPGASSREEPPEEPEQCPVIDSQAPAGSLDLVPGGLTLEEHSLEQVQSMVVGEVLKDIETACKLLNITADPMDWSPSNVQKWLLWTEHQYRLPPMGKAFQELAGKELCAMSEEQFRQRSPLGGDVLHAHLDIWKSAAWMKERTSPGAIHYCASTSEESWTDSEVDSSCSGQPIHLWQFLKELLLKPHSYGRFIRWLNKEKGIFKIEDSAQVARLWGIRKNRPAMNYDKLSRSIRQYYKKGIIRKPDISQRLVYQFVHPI
The method in brief: as §1

In the next assay the target is T5, ETV7 (Homo sapiens, UniProt Q9Y603 1-341).
T5 sequence: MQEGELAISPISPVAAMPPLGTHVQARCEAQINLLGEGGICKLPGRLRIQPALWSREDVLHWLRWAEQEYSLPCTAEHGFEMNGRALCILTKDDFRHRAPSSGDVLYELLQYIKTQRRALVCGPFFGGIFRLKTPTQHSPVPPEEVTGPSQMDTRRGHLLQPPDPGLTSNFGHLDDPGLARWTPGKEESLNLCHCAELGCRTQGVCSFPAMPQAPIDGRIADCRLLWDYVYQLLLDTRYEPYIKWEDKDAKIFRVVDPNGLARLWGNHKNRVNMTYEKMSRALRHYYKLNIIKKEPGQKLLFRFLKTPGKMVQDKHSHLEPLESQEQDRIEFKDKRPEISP
The gist of the method:
as §1

In a further assay the target is T6, ELF5 (Homo sapiens, UniProt Q9UKW6-2 1-255).
T6 sequence: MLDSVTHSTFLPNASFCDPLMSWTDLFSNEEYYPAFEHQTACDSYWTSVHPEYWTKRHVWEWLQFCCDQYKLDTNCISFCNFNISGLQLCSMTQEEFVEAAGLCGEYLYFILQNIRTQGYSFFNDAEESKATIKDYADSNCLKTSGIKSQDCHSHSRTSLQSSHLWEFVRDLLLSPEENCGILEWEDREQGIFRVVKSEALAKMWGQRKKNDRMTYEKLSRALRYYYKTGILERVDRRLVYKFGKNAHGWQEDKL
The gist of the method:
as §1

A further assay has as its target T7, ETV3 (Homo sapiens, UniProt P41162-2 1-143).
T7 sequence: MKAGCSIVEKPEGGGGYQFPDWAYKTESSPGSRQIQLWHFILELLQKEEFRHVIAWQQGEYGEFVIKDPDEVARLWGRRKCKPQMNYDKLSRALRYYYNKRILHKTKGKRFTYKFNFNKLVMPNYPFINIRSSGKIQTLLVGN
The gist of the method:
as §1

A further assay has as its target ETV6 (Homo sapiens, UniProt P41212 1-452). The method in brief:
as §1

ETV6, sequence (P41212 whole entry): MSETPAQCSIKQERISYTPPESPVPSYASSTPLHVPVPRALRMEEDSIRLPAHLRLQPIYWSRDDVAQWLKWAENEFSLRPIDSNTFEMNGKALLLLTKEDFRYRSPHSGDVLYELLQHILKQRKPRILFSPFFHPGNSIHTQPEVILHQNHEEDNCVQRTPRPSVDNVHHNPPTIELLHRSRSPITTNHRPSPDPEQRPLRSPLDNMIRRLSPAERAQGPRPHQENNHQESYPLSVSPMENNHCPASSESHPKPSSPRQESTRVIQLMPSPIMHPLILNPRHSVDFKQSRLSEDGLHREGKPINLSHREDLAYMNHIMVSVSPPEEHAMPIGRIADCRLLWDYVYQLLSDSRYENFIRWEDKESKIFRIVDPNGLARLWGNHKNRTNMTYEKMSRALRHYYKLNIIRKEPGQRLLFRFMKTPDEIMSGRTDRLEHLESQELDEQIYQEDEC

For the sequence TTACGA, the binding signal is 1.06 fold enrichment (6-mer frequency, TF over GST control) with ERF; 1.18 fold enrichment (6-mer frequency, TF over GST control) with ETV3L; 1.14 fold enrichment (6-mer frequency, TF over GST control) in the assay with ETS2; 1.1 fold enrichment (6-mer frequency, TF over GST control) in the assay with SPDEF; 1.1 fold enrichment (6-mer frequency, TF over GST control) with ETV7; 1.08 fold enrichment (6-mer frequency, TF over GST control) with ELF5. The binding signal was 1.1 fold enrichment (6-mer frequency, TF over GST control) with ETV3 and 1.21 fold enrichment (6-mer frequency, TF over GST control) in the assay with ETV6.

Consider CGCTCC, for which the binding signal with ERF was 1.31 fold enrichment (6-mer frequency, TF over GST control); in the assay with ETV3L, 1.4 fold enrichment (6-mer frequency, TF over GST control); with ETS2, 1.39 fold enrichment (6-mer frequency, TF over GST control); with SPDEF, 1.22 fold enrichment (6-mer frequency, TF over GST control); in the assay with ETV7 it was 1.18 fold enrichment (6-mer frequency, TF over GST control); in the assay with ELF5, 1.23 fold enrichment (6-mer frequency, TF over GST control). Besides, the binding signal in the assay with ETV3 is 1.19 fold enrichment (6-mer frequency, TF over GST control); in the assay with ETV6, 1.11 fold enrichment (6-mer frequency, TF over GST control).

Turning to CCGGAA, the binding signal is 4.48 fold enrichment (6-mer frequency, TF over GST control) with ERF; 5.28 fold enrichment (6-mer frequency, TF over GST control) in the assay with ETV3L; 5.63 fold enrichment (6-mer frequency, TF over GST control) with ETS2; 6.22 fold enrichment (6-mer frequency, TF over GST control) in the assay with SPDEF; 5.01 fold enrichment (6-mer frequency, TF over GST control) in the assay with ETV7; 6.42 fold enrichment (6-mer frequency, TF over GST control) in the assay with ELF5. For the same sequence, the binding signal with ETV3 was 6.2 fold enrichment (6-mer frequency, TF over GST control); with ETV6 it was 6.11 fold enrichment (6-mer frequency, TF over GST control).

For ACACAA, the binding signal with ERF was 1.26 fold enrichment (6-mer frequency, TF over GST control); in the assay with ETV3L, 1.2 fold enrichment (6-mer frequency, TF over GST control); in the assay with ETS2, 1.25 fold enrichment (6-mer frequency, TF over GST control); with SPDEF it was 1.17 fold enrichment (6-mer frequency, TF over GST control); with ETV7, 1.08 fold enrichment (6-mer frequency, TF over GST control); in the assay with ELF5 it was 1.17 fold enrichment (6-mer frequency, TF over GST control). The binding signal with ETV3 is 1.13 fold enrichment (6-mer frequency, TF over GST control); in the assay with ETV6, 1.2 fold enrichment (6-mer frequency, TF over GST control).

As for TTAAAT, the binding signal is 1.1 fold enrichment (6-mer frequency, TF over GST control) in the assay with ERF; 1.22 fold enrichment (6-mer frequency, TF over GST control) in the assay with ETV3L; 1.19 fold enrichment (6-mer frequency, TF over GST control) with ETS2; 1.16 fold enrichment (6-mer frequency, TF over GST control) with SPDEF; 1.21 fold enrichment (6-mer frequency, TF over GST control) with ETV7; 1.08 fold enrichment (6-mer frequency, TF over GST control) with ELF5. In addition, the binding signal is 1.15 fold enrichment (6-mer frequency, TF over GST control) with ETV3 and 1.23 fold enrichment (6-mer frequency, TF over GST control) in the assay with ETV6.

Regarding TCACCC, the binding signal in the assay with ERF was 1.2 fold enrichment (6-mer frequency, TF over GST control); in the assay with ETV3L, 1.16 fold enrichment (6-mer frequency, TF over GST control); with ETS2 it was 1.13 fold enrichment (6-mer frequency, TF over GST control); with SPDEF it was 1.23 fold enrichment (6-mer frequency, TF over GST control); with ETV7 it was 1.04 fold enrichment (6-mer frequency, TF over GST control); with ELF5, 1.07 fold enrichment (6-mer frequency, TF over GST control). The binding signal was 1.14 fold enrichment (6-mer frequency, TF over GST control) in the assay with ETV3 and 1.05 fold enrichment (6-mer frequency, TF over GST control) in the assay with ETV6.

As to ATATTT, the binding signal is 1.55 fold enrichment (6-mer frequency, TF over GST control) with ERF; 1.4 fold enrichment (6-mer frequency, TF over GST control) in the assay with ETV3L; 1.58 fold enrichment (6-mer frequency, TF over GST control) with ETS2; 1.54 fold enrichment (6-mer frequency, TF over GST control) with SPDEF; 1.67 fold enrichment (6-mer frequency, TF over GST control) in the assay with ETV7; 1.65 fold enrichment (6-mer frequency, TF over GST control) in the assay with ELF5. Besides, the binding signal with ETV3 was 1.65 fold enrichment (6-mer frequency, TF over GST control); with ETV6, 1.57 fold enrichment (6-mer frequency, TF over GST control).
